Results published in the supplement of paper PMC8371130.
Structures can show the parent of a compound that is named as a salt.

Test system: HL-1
Experiment: relative cell viability (CellTiter-Glo) vs DMSO control (% of DMSO control); higher = more viable cells
In short: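 Cell viability, normalised to vehicle-treated control cells, was read by CellTiter-Glo luminescence. For this, HL-1 mouse atrial cardiomyocytes were plated at 1000 cells per well in 384-well plates alongside compounds at 40, 200, 1000 or 5000 nM in 0.01% DMSO. After a day, plates either spent 48 h in a hypoxic workstation at 1% O2 and then 24 h reoxygenating in a normal incubator, or remained in normoxia for the same period.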

[1] = oxygen condition: hypoxia 48 h (1% O2) + reoxygenation 24 h, 40 nM
[2] = oxygen condition: hypoxia 48 h (1% O2) + reoxygenation 24 h, 200 nM
[3] = oxygen condition: hypoxia 48 h (1% O2) + reoxygenation 24 h, 1000 nM
[4] = oxygen condition: hypoxia 48 h (1% O2) + reoxygenation 24 h, 5000 nM
[5] = oxygen condition: normoxia 72 h, 40 nM
[6] = oxygen condition: normoxia 72 h, 200 nM
[7] = oxygen condition: normoxia 72 h, 1000 nM
[8] = oxygen condition: normoxia 72 h, 5000 nM

SMILES | relative cell viability [1] | relative cell viability [2] | relative cell viability [3] | relative cell viability [4] | relative cell viability [5] | relative cell viability [6] | relative cell viability [7] | relative cell viability [8]
Nc1nc2[nH]cc(CCc3ccc(C(=O)N[C@@H](CCC(=O)O)C(=O)O)cc3)c2c(=O)[nH]1 [Pemetrexed] | 116 | 104 | 85.8 | 74.8 | 104 | 95.5 | 90.8 | 69.6
Nc1cc(C(Cl)=C(Cl)Cl)c(S(N)(=O)=O)cc1S(N)(=O)=O [Clorsulon] | 109 | 105 | 107 | 113 | 110 | 115 | 116 | 110
COc1cc2nc(N3CCN(C(=O)c4ccco4)CC3)nc(N)c2cc1OC [Prazosin HCl] | 102 | 101 | 109 | 109 | 101 | 100 | 106 | 109
CC(=O)OCC(=O)[C@@]1(O)CC[C@H]2[C@@H]3CCC4=CC(=O)CC[C@]4(C)[C@H]3C(=O)C[C@@]21C [Cortisone acetate] | 99.7 | 98.2 | 98.1 | 108 | 94.7 | 94.2 | 93.2 | 103
CC1=C(/C=C/C(C)=C/C=C/C(C)=C/C(=O)O)C(C)(C)CCC1 [Tretinoin] | 113 | 109 | 110 | 100 | 112 | 106 | 101 | 121
C=C1CC[C@H](O)C/C1=C/C=C1\CCC[C@]2(C)[C@@H]([C@H](C)CCCC(C)(C)O)CC[C@@H]12 [Calcifediol] | 112 | 106 | 106 | 109 | 103 | 104 | 114 | 117
CC(C)C[C@H](NC(=O)[C@H](CCc1ccccc1)NC(=O)CN1CCOCC1)C(=O)N[C@@H](Cc1ccccc1)C(=O)N[C@@H](CC(C)C)C(=O)[C@@]1(C)CO1 [Carfilzomib] | 3.62 | 3.8 | 4.12 | 3.78 | 3.3 | 4.04 | 3.72 | 3.71
CCCCOc1cc(C(=O)NCCN(CC)CC)c2ccccc2n1 [Dibucaine HCL] | 103 | 107 | 108 | 118 | 109 | 110 | 109 | 118
COC(=O)[C@@H]1CC2=CC(=O)CC[C@]2(C)[C@@]23O[C@@H]2C[C@@]2(C)[C@@H](CC[C@@]24CCC(=O)O4)[C@H]13 [Eplerenone] | 102 | 103 | 101 | 103 | 107 | 107 | 108 | 104
CCN(CC)CCOc1ccc(C(=C(Cl)c2ccccc2)c2ccccc2)cc1 [Clomifene citrate] | 101 | 104 | 107 | 35.1 | 111 | 106 | 98.2 | 6.57
CN1CCC(OC(c2ccccc2)c2ccccc2)CC1 [Diphenylpyraline HCl] | 102 | 96.9 | 99.3 | 110 | 96.9 | 103 | 102 | 100
CN(Cc1cnc2nc(N)nc(N)c2n1)c1ccc(C(=O)N[C@@H](CCC(=O)O)C(=O)O)cc1 [Abitrexate] | 75.8 | 51.7 | 42.5 | 42 | 58.2 | 52.2 | 41.8 | 43.9
CC(C)(C(=O)O)c1ccc(C(O)CCCN2CCC(C(O)(c3ccccc3)c3ccccc3)CC2)cc1 (centres undefined) [Fexofenadine HCl] | 106 | 96.5 | 99.8 | 99.8 | 107 | 96.2 | 104 | 110
CC(C)(Oc1ccc(CCNC(=O)c2ccc(Cl)cc2)cc1)C(=O)O [Bezafibrate] | 102 | 98.2 | 105 | 107 | 105 | 101 | 99.8 | 103
C[C@@H]1CC(=O)NN=C1c1ccc(NN=C(C#N)C#N)cc1 [Levosimendan] | 101 | 103 | 102 | 108 | 95.9 | 103 | 105 | 103
O=C(O)c1cccnc1 [Niacin] | 107 | 107 | 98 | 109 | 110 | 111 | 106 | 93.9
O=C(O)C(=O)O.[NH-][C@@H]1CCCC[C@H]1[NH-].[Pt+2] [Oxaliplatin] | 99.8 | 102 | 109 | 114 | 97.4 | 107 | 105 | 122
NC(=O)c1ncn([C@@H]2O[C@H](CO)[C@@H](O)[C@H]2O)n1 [Ribavirin] | 102 | 96.2 | 108 | 101 | 100 | 104 | 109 | 107
CCc1c2c(nc3ccc(OC(=O)N4CCC(N5CCCCC5)CC4)cc13)-c1cc3c(c(=O)n1C2)COC(=O)[C@]3(O)CC [Irinotecan] | 99.9 | 90.1 | 51.8 | 28.7 | 95.2 | 83.4 | 64.9 | 22.8
CC(C)NCC(O)COc1ccc(CCOCC2CC2)cc1 (centres undefined) [Betaxolol] | 99.8 | 98.5 | 100 | 101 | 96.4 | 100 | 99.6 | 108
CC(C)NCC(O)COc1cccc2ccccc12 (centres undefined) [Propranolol HCl] | 99.8 | 109 | 103 | 109 | 107 | 100 | 92.5 | 106
CCCCOc1cc(C(=O)OCCN(CC)CC)ccc1N [Oxybuprocaine HCl] | 106 | 106 | 108 | 108 | 103 | 102 | 113 | 112

SMILES | relative cell viability [1] | relative cell viability [2] | relative cell viability [3] | relative cell viability [4] | relative cell viability [5] | relative cell viability [6] | relative cell viability [7] | relative cell viability [8]
C[C@@H](O[C@H]1OCCN(Cc2nn(P(=O)(O)O)c(=O)[nH]2)[C@H]1c1ccc(F)cc1)c1cc(C(F)(F)F)cc(C(F)(F)F)c1 [Fosaprepitant dimeglumine] | 104 | 105 | 119 | 108 | 113 | 129 | 130 | 105
NS(=O)(=O)c1cc2c(cc1Cl)NC(C(Cl)Cl)NS2(=O)=O (centres undefined) [Trichlormethiazide] | 109 | 109 | 118 | 119 | 107 | 115 | 112 | 114
O=C(O)c1ccc(NC(=O)[C@H](Cc2ccc(O)cc2)NC(=O)c2ccccc2)cc1 [Bentiromide] | 104 | 104 | 101 | 102 | 103 | 106 | 99.5 | 111
CC#CCn1c(N2CCC[C@@H](N)C2)nc2c1c(=O)n(Cc1nc(C)c3ccccc3n1)c(=O)n2C [Linagliptin] | 96.7 | 103 | 104 | 105 | 106 | 105 | 107 | 106
O=C(O)/C=C/c1ccc(Cn2ccnc2)cc1 [Ozagrel HCl] | 103 | 102 | 102 | 96.7 | 90.2 | 96.8 | 104 | 97.8
C=C1/C(=C\C=C2/CCC[C@]3(C)[C@@H]([C@H](C)/C=C/[C@H](C)C(C)C)CC[C@@H]23)C[C@@H](O)C[C@@H]1O [Doxercalciferol] | 89.5 | 88 | 93.7 | 88.7 | 106 | 99 | 103 | 52.4
CCCCC[C@H](O)/C=C/[C@H]1[C@H](O)CC(=O)[C@@H]1CCCCCCC(=O)O [Alprostadil] | 104 | 106 | 107 | 107 | 108 | 102 | 111 | 101
c1ccc2c(CC3=NCCN3)cccc2c1 [Naphazoline hydrochloride] | 97.8 | 111 | 106 | 109 | 98.8 | 102 | 106 | 102
CNNCc1ccc(C(=O)NC(C)C)cc1 [Procarbazine HCl] | 109 | 101 | 96.6 | 108 | 97.6 | 101 | 97.9 | 113
CN[C@H](CC(C)C)C(=O)N[C@H]1C(=O)N[C@@H](CC(N)=O)C(=O)N[C@H]2C(=O)N[C@H]3C(=O)N[C@H](C(=O)N[C@H](C(=O)O)c4cc(O)cc(O)c4-c4cc3ccc4O)[C@H](O)c3ccc(c(Cl)c3)Oc3cc2cc(c3O[C@@H]2O[C@H](CO)[C@@H](O)[C@H](O)[C@H]2O[C@H]2C[C@](C)(N)[C@H](O)[C@H](C)O2)Oc2ccc(cc2Cl)[C@H]1O [Vancomycin HCl] | 105 | 92.7 | 105 | 114 | 106 | 99.4 | 106 | 113
CNC(=O)c1ccc(N2C(=S)N(c3ccc(C#N)c(C(F)(F)F)c3)C(=O)C2(C)C)cc1F | 99.6 | 103 | 51.5 | 106 | 99.6 | 102 | 106 | 109
CCCCN1CCCCC1C(=O)Nc1c(C)cccc1C (centres undefined) [Bupivacaine hydrochloride] | 107 | 105 | 102 | 104 | 105 | 105 | 106 | 102
Cc1cc(C)nc(NS(=O)(=O)c2ccc(N)cc2)n1 [Sulfamethazine] | 102 | 104 | 104 | 112 | 94.6 | 104 | 105 | 119
CCN(CC)C(=S)SSC(=S)N(CC)CC [Disulfiram] | 12.3 | 8.25 | 4.82 | 4.57 | 19.2 | 11.5 | 6.89 | 3.79
Cn1c([N+](=O)[O-])cnc1COC(N)=O [Ronidazole] | 107 | 112 | 106 | 118 | 112 | 113 | 121 | 110
N=C(N)NC(=N)N1CCOCC1 [Moroxydine] | 101 | 98.5 | 103 | 108 | 96.3 | 101 | 105 | 114
O=c1c(-c2ccc(O)cc2)coc2cc(O)cc(O)c12 [Genistein] | 104 | 106 | 113 | 110 | 111 | 104 | 106 | 111
N[C@@H](Cc1cc(I)c(Oc2ccc(O)c(I)c2)c(I)c1)C(=O)O [Liothyronine Sodium] | 105 | 108 | 111 | 109 | 103 | 102 | 108 | 107
COc1ccc([C@H]2CNC(=O)C2)cc1OC1CCCC1 [S-(+)-Rolipram] | 103 | 92.3 | 89.4 | 90.4 | 95.6 | 101 | 98.7 | 103
C[C@]12CCC3=C4CCC(=O)C=C4CC[C@H]3[C@@H]1CC[C@@]2(O)CC#N [Dienogest] | 103 | 104 | 106 | 103 | 105 | 102 | 107 | 107
Cc1nc2n(c(=O)c1CCN1CCC(c3noc4cc(F)ccc34)CC1)CCCC2O (centres undefined) [Paliperidone] | 106 | 107 | 106 | 104 | 104 | 109 | 105 | 118
